# Bioassay records deposited in PubChem by National Center for Advancing Translational Sciences (NCATS).
# Pf growth 96h: P. falciparum growth inhibition at 96 hour, primary screen for plastid delayed-death inhibitors; P. falciparum luciferase reporter growth, 96 h; Potency, µM (highest dose often 28.7 µM), for inactives: at the highest dose activity change, negative = inhibition, most hits filed as inhibitors; 6.9% of 320,000 active; AID 504834; note: potency is the fitted concentration of half-maximal effect; % is set by controls: 0 for no effect and ±100 for the full control effect
#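 Luminescence readout: decreased luciferase signal marks inhibited growth of reporter-expressing P. falciparum in infected red cells (2% hematocrit, 0.05% parasitemia final), exposed to compound two generations (96 h, 37 C, 5% CO2).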
# SARS PLpro yeast: blocks SARS-CoV papain-like protease in a yeast assay; S. cerevisiae expressing SARS-CoV PLpro, growth rescue; Potency, µM (highest dose often 32.9 µM), for inactives: top-dose activity, positive = growth rescue, hits mostly activators; 0.19% of 330,000 active; calls by dose curve; note: potency is the fitted concentration of half-maximal effect; 0% is about no effect; nearly all actives have a fitted effect of over 55% in size
# NS1 inh: influenza NS1 inhibition | Potency, µM (series often up to 46.1 µM), for the others: at the top dose activity, positive = more growth | 0.4% of 270,000 active | AID 2326; calls by dose curve; note: potency is the fitted concentration of half-maximal effect; actives are rising curves; nearly all actives have a fitted effect of over 50% in size
#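 S. cerevisiae expressing influenza A NS1, grown in glucose, washed, then diluted 1:100 into pH 6.0 -URA galactose medium with 23 nl compound. Growth recovery read as OD600; NS1-free strain serves as control.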
# Cycloheximide cs: counter-screen hit for Shiga toxin inhibitors, cycloheximide; cell reporter, cycloheximide protein synthesis inhibition counterscreen; max response, %; 12% of 300,000 active; in the data active = max response mostly above about 13%, no sharp cut-off; inactive = mostly below about 14%; note: read at 38.3 µM for the half of the compounds with a filed dose; 0% is about no effect
# Pf growth 48h: P. falciparum growth inhibition at 48 hours (one generation); 5.9% of 310,000 active; P. falciparum luciferase growth in erythrocytes, 48 h; Potency, µM (titrated, usually from 28.7 µM), without a hit: at the top dose activity change, negative = inhibition, actives largely listed as inhibitors; note: potency is the fitted concentration of half-maximal effect; % is set by controls: 0 for no effect and ±100 for the full control effect
#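 Read-out is firefly luciferase luminescence from an integrated reporter in P. falciparum, so falling signal marks reduced parasite growth. Infected erythrocytes were at 2% hematocrit and 0.1% parasitemia (final) in Albumax-supplemented RPMI 1640.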
# Shiga toxin inh: blocks Shiga toxin action in Vero cells; 9.2% of 290,000 active; AID 2315; inhibition, % at 38.7 µM; Vero cells, Shiga toxin protein synthesis inhibition reporter; in the data active = inhibition mostly above about 28%, no sharp cut-off; inactive = mostly below about 43%; note: 0% is about no effect
# Active calls of the source: *; i = inactive; ? = inconclusive; / = no result shown; + = active, no number; ! = not confirmed by another sample; [ ] = another dose, or the depositor's remark. Only some compounds are listed: those with a hit (about 21% of all), similar ones and a draw of the others. Unless noted, calls come from the whole dose curve; as a rule, active = well fitted inhibition curve with a large enough effect; inconclusive = small, poorly fitted or top-dose-only effect, or another doubt; inactive = no such curve, though single readings can be large or run the other way.
SMILES,Pf growth 96h,SARS PLpro yeast,NS1 inh,Cycloheximide cs,Pf growth 48h,Shiga toxin inh
CCOC(=O)c1c(NC(=O)c2ccc(S(=O)(=O)N3CCOCC3)cc2)sc2c1CC(C)(C)NC2(C)C,46%,-2%,9%,-3,5%,8
C(=C\c1ccccc1)/C=N/Nc1nc(N2CCOCC2)nc(N2CCOCC2)n1,?,6%,8%,-4,-9%,-19
CCOc1ccc(-n2c(SCC(=O)O)nc3sc4c(c3c2=O)CCCC4)cc1,?,4%,-1%,1,-10%,0
COc1ccc(NC(=S)N2CCc3ccccc32)cc1OC,-16%,8%,15%,40*,-11%,90*
Cc1cc2ncn(/N=C/c3cc(Br)ccc3O)c2cc1C,?,12%,-61%,-3,1µM*,23
Fc1cccc(Cl)c1Cn1ncc2ccccc21,11%,0%,2%,28*,41%,31*
O=C(NCc1ccccc1Cl)c1cnc2n(c1=O)CCS2,16%,-2%,-47%,-2,/,30
CC1=C(C(=O)OCC(C)C)C(c2cccc(F)c2)N2C(=O)C(C)SC2=N1 (stereo unspecified),12µM*,-15%,?,-3,10µM*,-7
Cc1cccc(NS(=O)(=O)c2cccc(C(=O)NCC(c3ccco3)N(C)C)c2)c1 (stereo unspecified),-18%,-5%,/,/,?,/
Nc1nc(Nc2ccccc2F)nc(NCc2ccco2)c1[N+](=O)[O-],?,0%,7%,39*,-19%,49*
COc1ccccc1C1CCN(C(=O)c2ccc(Cl)cc2)CC1,-10%,-11%,-63%,16,?,-1
O=C(CN1CCN(Cc2ccccc2Cl)C1=O)NCc1ccccn1,-4%,0%,3%,-3,13%,-13
CC(C)CC(=O)Nc1ccc2nn(-c3ccccc3)nc2c1,51%,-14%,-12%,66*,231%,53*
CCOC(=O)C1CCN(C(=O)CCc2nnc3ccc(N4CCC(C)CC4)nn23)CC1,19%,0%,-5%,-1,?,-5
Cn1cnnc1SCC(=O)Nc1ccc2nc(SCc3cccc4ccccc34)sc2c1,?,4%,12%,-4,/,-9
O=c1[nH]c(C2CCN(S(=O)(=O)c3ccccc3F)CC2)nc2c1nnn2Cc1ccc(OC(F)(F)F)cc1,?,10%,11%,-5,?,11
Cc1ccc(OCC(=O)NNC(=O)C2CSC3(C)CCC(=O)N23)cc1C (stereo unspecified),47%,-2%,/,/,0%,/
O=C(COc1ccc(Cl)cc1Cl)NC1CCSC1=O (stereo unspecified),/,4%,-2%,40*,67%,131*
CCN(C(=O)[C@@H]1CCCN1C(=O)c1cccs1)c1nc2cc(Cl)ccc2s1,1%,-1%,16%,18*,11%,9
Cc1csc(=Nc2ccccc2)n1C,28%,0%,/,22*,42%,38
COc1ccc(N=C2SC(C(=O)O)CC(=O)N2C)cc1 (stereo unspecified),-11%,5%,-8%,-6,2%,-28
O=C(Cn1nnc2ccccc21)OCC(=O)c1ccccc1,4.1µM*,-11%,2%,-3,-7%,13
NCCCCCCCCCCNCCCN,/,/,/,-9,/,-10
C/C(CC(=O)Nc1ccc(N(C)C)cc1)=N\NC(=O)c1ccccc1O,3%,-5%,-19%,16*,?,/
Cc1cnc(C)c(N2CCN(Cc3nc(-c4ccccc4)no3)CC2)n1,-10%,0%,-11%,9,18%,-14
SMILES,Pf growth 96h,SARS PLpro yeast,NS1 inh,Cycloheximide cs,Pf growth 48h,Shiga toxin inh
CC(C)N(C(=O)Cn1c(=O)oc2ccccc21)c1ccccc1,48%,0%,13%,2,-18%,-6
Cc1c(Cl)cccc1Nc1ccccc1C(=O)O,13µM*!,-21%,-5%,-4,?,-7
CN(C)CCCn1c2c(c(SCC(=O)Nc3cccc4ccccc34)nc1=O)CCCC2,?,1%,/,/,?,/
N/C(=N\OC(=O)c1ccc2ccccc2c1)c1cccc([N+](=O)[O-])c1,?,-9%,-23%,39*,-24%,+
CCOC(=O)C1(CCOc2ccccc2)CCN(C(=O)c2ccc(-n3cccn3)cc2)CC1,10µM*,-2%,-11%,5,?,16
CCCn1nc(NC(=O)c2cccs2)c2cc3cc(OC)ccc3nc21,-21%,-5%,-77%,18*,?,29*
C[C@H]1[C@H](O)[C@@H](C)C=CC=CC=CC=CC=CC=CC=C[C@H](O[C@@H]2O[C@@H](C)[C@H](O)[C@@H](N)[C@@H]2O)C[C@@H]2O[C@](O)(C[C@@H](O)C[C@@H](O)[C@@H](O)CC[C@@H](O)C[C@@H](O)CC(=O)O[C@H]1C)C[C@H](O)[C@H]2C(=O)O,/,/,26%,/,/,/
COc1ccc2[nH]cc(CCNC(=O)c3ccc4ccccc4n3)c2c1,11%,0%,-35%,8,8%,-1
O=C(CSc1nc2ccsc2c(=O)n1-c1ccc(Br)cc1)NCc1ccccc1,/,/,/,14,/,36
Cc1ccc(Cl)c(OCCN2CCCC(C)C2)c1 (stereo unspecified),4%,-16%,-29%,-2,-24%,12
O=C(/C=C/c1ccccc1[N+](=O)[O-])NC1CCCC1,-3%,0%,-2%,19*,38%[5.75 µM],70*
Cc1cccc(Oc2coc3cc(O)ccc3c2=O)c1,21%,-2%,-5%,31*,60%,49*
Cc1c(Cl)cccc1NC(CC(=O)c1ccccc1)C(=O)OCC(=O)c1cccs1 (stereo unspecified),-70%,-29%,-25%,23*,2%,81*
COc1cc(CC(=O)OCC(=O)NCCc2ccc(S(N)(=O)=O)cc2)cc(OC)c1OC,-7%,8%,/,/,-20%,/
COCCN(C(=O)C1CC(=O)N(Cc2ccc(C)cc2)C1)c1c(N)n(CC(C)C)c(=O)[nH]c1=O (stereo unspecified),-10%,-10%,/,/,?,/
Cc1ccc(NC(=O)Cc2ccc([N+](=O)[O-])cc2)c(Br)c1,-17%,6%,21%,17,-15%,28
O=c1[nH]c(NC2CCCCC2)c([N+](=O)[O-])c(=O)[nH]1,2%,17%,14%,-1,1%,-4
COCCN(C(=O)COC(=O)c1cc2ccccc2cc1O)c1c(N)n(Cc2ccccc2)c(=O)[nH]c1=O,42%,0%,/,/,16%,/
CC(Oc1ccc2c3c(c(=O)oc2c1)CCC3)C(=O)NCC1CCC(C(=O)O)CC1 (stereo unspecified),2%,-5%,15%,19,56%,15
